In PubChem BioAssay (NCATS):
Inconclusive results are not listed. The source made the active and inactive calls. Calls come from the whole dose curve; as a rule, active = well fitted inhibition curve with a large enough effect; inconclusive = small, poorly fitted or top-dose-only effect; inactive = flat fitted curve, though single readings scatter.

Assays:
Assay in all cases: qHTS profiling for inhibitors of Plasmodium falciparum proliferation (AID 504749); note: nearly all actives have a fitted effect of over 60% in size
Details in all cases: P. falciparum in erythrocytes, SYBR Green DNA, 72 h; series mostly up to 28.7 µM
[1] = test system: ECU
In short: (§1)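 SYBR Green fluorescence of parasite DNA, read after lysis and overnight dark incubation, measured growth over 72 h in erythrocyte culture at 0.3% parasitemia and 2.5% hematocrit. Data normalised to DMSO and 0.29 uM artemisinin, with plate-drift correction.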

[2] = test system: FAB9
In short: as §1

[3] = test system: GB4
In short: as §1

[4] = test system: HB3
In short: as §1

[5] = test system: ICS
In short: as §1

[6] = test system: JCK
In short: as §1

[7] = test system: N140
In short: as §1

[8] = test system: P93_24
In short: as §1

[9] = test system: P94_40
In short: as §1

[10] = test system: PAD
In short: as §1

[11] = test system: PC15
In short: as §1

[12] = test system: PC26
In short: as §1

[13] = test system: PC49
In short: as §1

[14] = test system: SC27B
In short: as §1

[15] = test system: TAB109
In short: as §1

[16] = test system: TAB113
In short: as §1

[17] = test system: TAB165
In short: as §1

[18] = test system: W2
In short: as §1

Measured: Potency

CN[C@@H]1[C@H](O[C@H]2[C@H](O[C@H]3[C@H](O)[C@@H](O)[C@H](N=C(N)N)[C@@H](O)[C@@H]3N=C(N)N)O[C@@H](C)[C@]2(O)C=O)O[C@@H](CO)[C@H](O)[C@H]1O
inactive: all assays above

CC(C)(C)CC(C)(C)c1cc(Cc2cc(C(C)(C)CC(C)(C)C)cc(-n3nc4ccccc4n3)c2O)c(O)c(-n2nc3ccccc3n2)c1
inactive: all assays above

NC(=O)[C@@H]1CCCN1C(=O)[C@H](Cc1cnc[nH]1)NC(=O)[C@@H]1CCC(=O)N1
inactive: all assays above

Cc1ncc(C[n+]2csc(CCOP(=O)(O)OP(=O)(O)O)c2C)c(N)n1
inactive: all assays above

CC(C)(C)c1ccc2c(S(=O)(=O)O)c(C(C)(C)C)ccc2c1
inactive: all assays above

C=CCN1CCCC1CNC(=O)c1cc(S(N)(=O)=O)cc(OC)c1OC (stereo unspecified)
inactive: all assays above

CCCc1ccc(C(=O)O)cc1
inactive: all assays above

CCCCCCCCCCCCCC(=O)OCC(COP(=O)([O-])OCC[N+](C)(C)C)OC(=O)CCCCCCCCCCCCC (stereo unspecified)
inactive: all assays above

O=C(O)/C=C/C(=O)Nc1ccc(S(=O)(=O)Nc2nccs2)cc1
inactive: all assays above

CC(O)CN(C)C (stereo unspecified)
inactive: all assays above

Cc1ncc(C[n+]2csc(CCOP(=O)(O)O)c2C)c(N)n1
inactive: all assays above

O=S(=O)(O)CCCS(=O)(=O)O
inactive: all assays above

CCCCCCCCCCCCOCCCN
inactive: all assays above

CC(C)(CO)[C@@H](O)C(=O)NCCC(=O)NCCSSCCNC(=O)CCNC(=O)[C@H](O)C(C)(C)CO
inactive: all assays above

Cc1cccc(C)c1NC(=O)NC1=CCCN1C
inactive: all assays above

C[Si](C)(C)O[Si](C)(C)C
inactive: all assays above

CC1=CCC2CC1C2(C)C (stereo unspecified)
inactive: all assays above

Cc1c(Cl)cccc1Nc1ncccc1C(=O)O
inactive: all assays above

CC(C)CCC[C@@H](C)[C@H]1CC[C@H]2[C@@H]3CC[C@@H]4C[C@H](O)CC[C@]4(C)[C@H]3CC[C@]12C
inactive: all assays above

CC/C(=C(/CC)c1ccc(OP(=O)(O)O)cc1)c1ccc(OP(=O)(O)O)cc1
inactive: all assays above

CC12CCC(C[N+](C)(CCC[N+](C)(C)C)C1)C2(C)C (stereo unspecified)
inactive: all assays above

COc1ccc(C(=O)CCC(=O)O)c2ccccc12
inactive: all assays above

CCCCO
inactive: all assays above

CCCCCCCCCCCCCCCCCC(=O)OC[C@@H](O)[C@H]1OC[C@H](O)[C@H]1O
inactive: all assays above

O=C(O)COc1ccccc1/C=N/NC(=O)c1ccncc1
inactive: all assays above

CC(C)CCCC(C)NC(C)C (stereo unspecified)
inactive: all assays above

Cc1ccccn1
inactive: all assays above
